PAX8 inh HTS – inhibitors of PAX8 transcriptional activity in RMG-I cells; RMG-I TPO-luciferase reporter, SteadyGlo, 24 h; AID 652154; 1.2% of 360,000 active; inhibition, % at 12.6 µM;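 active = mean replicate inhibition at least 60% with every replicate also reaching 60%; inconclusive = only one of the two criteria is met; inactive = mean below 60% and not all replicates reaching 60%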;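 note: luciferase light reporting Pax8 driven TPO promoter activity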
GSIS activator – GLuc luminescence reporter in INS-1E cells, primary screen for activators of glucose-dependent secretion of insulin; INS-1E GLuc reporter insulin secretion, 2-3 h; activation, % at 16.6 µM; 0.61% of 370,000 active; AID 743287;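 active = lowest replicate activation of at least 40%, so every replicate reaches that level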
C2C12 statin – suppression of simvastatin myotoxicity | C2C12 myotubes + simvastatin, ATP luminescence, 48 h; scaled: DMSO 0, geranylgeraniol control 100 | rescue of ATP level, % at 7.49 µM | 0.78% of 330,000 active | AID 602340;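 active = mean ATP rescue above about 67%, or every replicate alone reaching that limit, limit read from the data, passing the limit was not always enough; inconclusive = no clear call, values can overlap the other calls; inactive = mean under the limit and some replicate under it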;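 note: myotubes were challenged with 10 µM simvastatin during compound exposure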
miR-122 sensor – blocks miR-122 activity in Huh7 sensor cells; 0.3% of 340,000 active; activation (reporter increase), % at 12.5 µM; Huh7 miR-122 Renilla luciferase sensor, 48 h; neutral wells = 0, positive control = 100; AID 602342;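 active = mean replicate activation score at least 90 and every replicate individually at or above 90; inconclusive = only one of the two criteria met; inactive = neither criterion met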;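 note: higher luciferase means less miR-122 activity so hits act as miR-122 inhibitors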
Env fusion inh – inhibitors of HIV Env-mediated cell fusion; HeLa-JRFL Env/CEM21 cell fusion, luciferase; inhibition, % at 12.3 µM; 1.1% of 360,000 active;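 active = mean replicate inhibition score of at least 50 and every replicate individually at or above 50; inconclusive = only one of the two criteria met; inactive = mean below 50 and not all replicates reaching 50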
EWS-Fli inh – inhibitors of EWS/Fli oncoprotein transcriptional activity. A673 NR0B1-luciferase reporter, viability-normalised. inhibition, % at 12.6 µM. 0.67% of 350,000 active;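 active = mean inhibition of at least 50% after viability correction, with every replicate also passing that limit; inconclusive = mean reaches 50% but only one of two replicates passes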;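 note: firefly luciferase signal divided by Alamar Blue viability fluorescence both relative to DMSO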
DNA binder FP – DNA binding small molecules; shares compounds with EWS-Fli inh; 2% of 640 active; AC35, µM (highest dose often 68 µM); salmon sperm DNA acridine orange fluorescence polarization;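 active = fitted curve reaches a 35% signal fall AC35 below twice the sample's top valid tested dose, actives reach about 48 µM in these data; inactive = the rest, including activity in the rising direction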;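 note: lower polarization ratio signals compound binding to DNA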
Hits are given with their value; n = inactive; u = inconclusive; x = no result given; ! = not active in a repeat; [ ] = another dose, or the depositor's remark. Most compounds without a hit are left out; they make up all but 3.1% or so of the library.

SMILES	PAX8 inh HTS	GSIS activator	C2C12 statin	miR-122 sensor	Env fusion inh	EWS-Fli inh	DNA binder FP
C[C@@H]1CN([C@H](C)CO)C(=O)c2cc(C#CC3CC3)cnc2O[C@H]1CN(C)C(=O)Cc1ccccn1	x	n	n	n	n	n	x
CCCN1C[C@@H](C)[C@@H](OC)CN(C)C(=O)c2cc(NC(=O)NC3CCCCC3)ccc2OC[C@@H]1C	n	n	n	n	x	n	x
CCC(=O)N1[C@@H]2c3cccc(=O)n3C[C@@H]2[C@@H](CO)[C@@H]1C(=O)NCc1ccccc1F	n	n	n	n	x	n	x
COC(=O)C[C@@H]1CC[C@@H]2[C@H](COc3ccc(NC(=O)c4cccc(Cl)c4)cc3C(=O)N2C)O1	n	n	n	x	n	69	n
C[C@H]1CN([C@@H](C)CO)C(=O)c2cccc(NC(=O)CCCCCC(=O)Nc3ccccc3N)c2O[C@@H]1CN(C)Cc1ccc2c(c1)OCO2	x	n	n	n	x	56.8	n
O=C(CCS(=O)(=O)c1ccccc1)Nc1ccccn1	n	n	n	n	n	n	x
CCCN(C)C[C@H]1Oc2ncc(-c3ccccc3)cc2C(=O)N([C@@H](C)CO)C[C@H]1C	n	x	n	n	n	56	n
CN(C)C(=O)c1cccc(-c2ccc(C3[C@@H]4CN(Cc5nccs5)C[C@H]3N4)cc2)c1 (stereo partly drawn)	n	n	x	x	x	58.6!	n
C(=Cc1cnc2ccccc2n1)c1ccc2c(c1)OCO2	96.6	n	n	n	68.4	88.2	n
CCOc1cccc(C(=O)Nc2ccc(NC(=O)c3cc4ccccc4o3)c(OC)c2)c1	n	n	n	n	n	n	x
O=C(Nc1nc(-c2ccc(F)c(F)c2)cs1)c1ccc(OCC2CCCO2)cc1 (stereo not drawn)	n	n	x	x	n	73.9	n
C[C@@H]1CN([C@H](C)CO)C(=O)c2cccc(NS(=O)(=O)c3cn(C)cn3)c2O[C@@H]1CN(C)C(=O)Nc1ccc(F)cc1	n	n	n	n	n	n	x
COC(=O)C[C@@H]1CC[C@@H]2[C@H](COc3ccc(NC(=O)c4cc(F)cc(F)c4)cc3C(=O)N2C)O1	n	n	n	n	n	61.0	n
COc1ccc(CCNC(=O)CSc2n[nH]c(N)n2)cc1	n	n	n	x	n	n	x
C[C@@H]1CN([C@@H](C)CO)C(=O)c2cccc(N(C)C)c2O[C@@H]1CN(C)Cc1ccc(C(=O)Nc2ccccc2N)cc1	n	x	n	109.3[16.7 µM]	n	53.8	n
O=C(CN1CCOCC1)NCC[C@@H]1CC[C@@H](NC(=O)Cc2ccccn2)[C@@H](CO)O1	n	n	n	x	n	n	x
COc1ccc(S(=O)(=O)N(C)C[C@@H]2Oc3ccc(NS(=O)(=O)c4ccc(C)cc4)cc3CC(=O)N([C@@H](C)CO)C[C@H]2C)cc1	n	n	n	n	n	n	x
COc1ccc(S(=O)(=O)Nc2ccc3c(c2)CC(=O)N([C@@H](C)CO)C[C@H](C)[C@H](CN(C)S(=O)(=O)c2c(C)noc2C)O3)cc1	x	n	n	n	n	n	x
COC1OC(COC(=O)c2ccccc2)C(OC(=O)c2ccccc2)C1OC(=O)c1ccccc1 (stereo not drawn)	n	n	n	n	n	n	x
Cc1c(Cc2ccc3c(c2)OCO3)sc(NC(=O)C(C)(C)C)c1C#N	n	n	n	n	x	55	n
COC(=O)C[C@@H]1CC[C@@H]2[C@H](COc3ccc(NC(=O)Nc4cccc(Cl)c4)cc3C(=O)N2C)O1	n	n	n	n	n	59	n
C[C@@H]1CN([C@@H](C)CO)S(=O)(=O)c2ccc(C3=CCCC3)cc2O[C@H]1CN(C)C(=O)C1CC1	x	n	n	n	n	n	x
Cc1cc(-c2nc3ccccc3s2)ccc1N	n	n	x	n	n	60.5	n
COc1cccc(O)c1CN1CCC(C(=O)Nc2ccc(-c3cccc(C)c3)cc2)CC1	n	n	n	n	n	58	n
C[C@H]1CN([C@@H](C)CO)C(=O)Cc2cc(NC(=O)Nc3ccc(C(F)(F)F)cc3)ccc2O[C@@H]1CN(C)S(=O)(=O)c1ccccc1	n	n	x	x	x	n	x
SMILES	PAX8 inh HTS	GSIS activator	C2C12 statin	miR-122 sensor	Env fusion inh	EWS-Fli inh	DNA binder FP
Cc1ccccc1NC(=O)c1cc2ccccc2o1	n	n	n	x	n	n	x
Cc1ccsc1C(=O)OCC(=O)c1cc(C)n(C)c1C	n	n	n	n	x	63	n
C[C@H](CO)N1C[C@H](C)[C@H](CN(C)S(=O)(=O)c2ccccc2)Oc2ccc(NS(C)(=O)=O)cc2CC1=O	n	n	n	n	n	n	x
COCC#Cc1ccc2c(c1)O[C@H](CN(C)C(=O)Nc1ccc(OC)cc1)[C@H](C)CN([C@H](C)CO)S2(=O)=O	x	n	n	n	n	n	x
c1ccc(CSc2nnc(-c3ccco3)o2)cc1	n	n	x	n	n	n	x
COc1ccc(NC(=O)N2CCCCN3[C@H](CO)[C@H](c4ccc(C#CCC(C)C)cc4)[C@H]3C2)cc1	n	n	n	n	x	73	n
CCc1cccc2c(C(=O)CN3C(=O)NC4(CCCCC4)C3=O)c[nH]c12	n	n	n	115	n	51	n
COCC(=O)Nc1ccc2c(c1)OC[C@@H](C)N(C(=O)Cc1ccccn1)C[C@H](C)[C@@H](OC)CN(C)C2=O	x	n	n	n	x	n	x
C[C@H](CO)N1C[C@H](C)[C@H](CN(C)Cc2ccccc2)Oc2ncc(-c3ccccc3F)cc2C1=O	x	n	n	n	n	n	x
Nc1ccc(Cn2ccc3c4c(N)nc(N)nc4ccc32)cc1	70	n	x	n	n	70	n
CCN(CC)c1ccc(C2NC(=O)c3ccccc3N2)cc1 (stereo not drawn)	u	n	x	n	n	62	n
C/C(=C\c1ccccc1)C(=O)N1CCC=CC1=O	n	x	x	x	n	55.4	n
CN(C[C@H]1N[C@@H](CO)[C@@H]1c1ccc(C2=CCCC2)cc1)C(=O)c1cccc(F)c1	110.9	n	n	n	x	77.4	n
NC(CCc1ccccc1)c1csc(Nc2ccc(C(=O)c3ccccc3)cc2)n1 (stereo not drawn)	n	n	n	n	n	n	x
COc1cc(OC)cc(-c2cc3nc(C)c(CCC(=O)O)c(C)n3n2)c1	n	x	n	n	72.8	76.8	44.4µM
Cc1noc(C)c1S(=O)(=O)Nc1ccc2c(c1)C(=O)N([C@H](C)CO)C[C@H](C)[C@H](CN(C)Cc1ccc(C(F)(F)F)cc1)OCCCC[C@@H](C)O2	n	n	x	n	n	x	x
C[C@@H]1CCCCO[C@@H](CN(C)Cc2ccc(C(F)(F)F)cc2)[C@@H](C)CN([C@@H](C)CO)C(=O)c2cc(NC(=O)c3ccccc3)ccc2O1	n	n	x	n	n	n	x
C[C@@H]1CN([C@@H](C)CO)C(=O)Cc2cc(NC(=O)Cn3cnnn3)ccc2O[C@@H]1CN(C)Cc1ccc(Oc2ccccc2)cc1	n	n	n	n	n	70.4	n
Cc1ccccc1S(=O)(=O)N1CC[C@@H]2[C@@H](CO)Nc3ccc(-c4ccc(C#N)cc4)cc3[C@@H]21	n	n	n	n	x	54.4	n
COc1ccc(/C=C/C(=O)c2ccc(C(=O)/C=C/c3ccc(OC)c(OC)c3)cc2)cc1OC	n	n	n	n	n	62	n
Cc1ccccc1S(=O)(=O)NCC[C@H]1CC[C@@H](NC(=O)C2CCCC2)[C@H](CO)O1	n	n	n	n	n	n	x
COC(=O)C[C@@H]1CC[C@@H]2[C@H](COc3ccc(NC(=O)c4ccc(F)cc4)cc3C(=O)N2C)O1	n	n	n	n	n	57.1	n
O=C(Cc1ccccn1)NCC[C@H]1CC[C@H](NS(=O)(=O)c2ccc(Cl)cc2)[C@H](CO)O1	n	n	n	x	n	n	x

Screening data (PubChem BioAssay)
